Assay results taken from PubChem BioAssay (NCI).
Values joined by “and” are separate entries in the source; they are usually repeats but may differ in a detail not shown here. Identical values can stand only once. This is part of a sample that, as a whole, favours compounds with a hit. Of some 83,000 tested, about 20% had one in any assay.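 Compound tested at a single concentration for 48 hours in 96-well plates; a percent growth value below 10 was scored as active.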 Active and inactive are the calls of the source.

Columns and labels:
Assay in all cases: NCI-60 one-dose screen, 48 h (100 = growth as untreated, 0 = no growth, -100 = all killed)
Conditions in all cases: 10 µM unless noted
SK-MEL-2 melanoma = system: SK-MEL-2 melanoma
EKVX NSCLC = system: EKVX NSCLC
SN12C renal = system: SN12C renal
UO-31 renal = system: UO-31 renal
TK-10 renal = system: TK-10 renal
ACHN renal = system: ACHN renal
CAKI-1 renal = system: CAKI-1 renal
A498 renal = system: A498 renal
CCRF-CEM leukemia = system: CCRF-CEM leukemia
MOLT-4 leukemia = system: MOLT-4 leukemia
SR leukemia = system: SR leukemia
RPMI-8226 leukemia = system: RPMI-8226 leukemia
OVCAR-8 ovarian = system: OVCAR-8 ovarian
OVCAR-5 ovarian = system: OVCAR-5 ovarian
OVCAR-4 ovarian = system: OVCAR-4 ovarian
SK-OV-3 ovarian = system: SK-OV-3 ovarian
IGROV1 ovarian = system: IGROV1 ovarian
OVCAR-3 ovarian = system: OVCAR-3 ovarian
HS 578T breast = system: HS 578T breast
NCI/ADR-RES ovarian = system: NCI/ADR-RES ovarian

Measured: growth

COc1ccc(C(c2cc(OC)c(OC)c(OC)c2)n2ccnc2)cc1O (stereo not given)
inactive: SK-MEL-2 melanoma 43.5% | EKVX NSCLC 30.2% | SN12C renal 37.6% | UO-31 renal 62% | TK-10 renal 52.9% | ACHN renal 42.4% | CAKI-1 renal 41.3% | MOLT-4 leukemia 14% | RPMI-8226 leukemia 18.9% | OVCAR-8 ovarian 10.3% | OVCAR-5 ovarian 71.1% | OVCAR-4 ovarian 73.6% | SK-OV-3 ovarian 21.8% | IGROV1 ovarian 36.4% | HS 578T breast 29.1% | NCI/ADR-RES ovarian 12.1%
active: A498 renal 8.04% | CCRF-CEM leukemia 6.97% | SR leukemia 8.48% | OVCAR-3 ovarian -9.52%

CCN1C(=S)N(CC)C2C1NC(=S)N2/N=C/C=C/c1ccccc1 (stereo not given)
inactive: SK-MEL-2 melanoma 46.7% | EKVX NSCLC 62.5% | SN12C renal 40.8% | UO-31 renal 40% | TK-10 renal 69.2% | ACHN renal 39.3% | CAKI-1 renal 30.4% | CCRF-CEM leukemia 14.7% | MOLT-4 leukemia 26.4% | SR leukemia 20% | RPMI-8226 leukemia 41.4% | OVCAR-8 ovarian 41.6% | OVCAR-5 ovarian 54.5% | OVCAR-4 ovarian 61% | SK-OV-3 ovarian 35.5% | IGROV1 ovarian 37.9% | HS 578T breast 12.1% | NCI/ADR-RES ovarian 15.4%
active: A498 renal 0.507% | OVCAR-3 ovarian 3.77%

NS(=O)(=O)c1ccc(C(=O)N=Nc2c(O)[nH]c3c(F)cccc23)cc1
inactive: SK-MEL-2 melanoma 104% | EKVX NSCLC 102% | SN12C renal 97.1% | UO-31 renal 76.4% | TK-10 renal 107% | ACHN renal 97.3% | CAKI-1 renal 93.2% | A498 renal 104% | CCRF-CEM leukemia 102% | MOLT-4 leukemia 124% | SR leukemia 103% | RPMI-8226 leukemia 106% | OVCAR-8 ovarian 96.7% | OVCAR-5 ovarian 99.8% | OVCAR-4 ovarian 102% | SK-OV-3 ovarian 109% | IGROV1 ovarian 99.5% | OVCAR-3 ovarian 117% | HS 578T breast 103% | NCI/ADR-RES ovarian 100%

CCN(CC)CC(=O)Nc1ccc2ncnc(Nc3ccc(Oc4cccc(F)c4)c(Cl)c3)c2c1
active: SR leukemia 2.54%
inactive: SK-MEL-2 melanoma 90.9% | EKVX NSCLC 42.8% | SN12C renal 67.8% | UO-31 renal 22% | TK-10 renal 51.9% | ACHN renal 41.6% | CAKI-1 renal 46.6% | A498 renal 44.2% | CCRF-CEM leukemia 46.8% | MOLT-4 leukemia 41.8% | RPMI-8226 leukemia 27.6% | OVCAR-8 ovarian 76.1% | OVCAR-5 ovarian 80.8% | OVCAR-4 ovarian 52.6% | SK-OV-3 ovarian 22.4% | IGROV1 ovarian 18% | OVCAR-3 ovarian 52.7% | HS 578T breast 79.5% | NCI/ADR-RES ovarian 69.6%

S=c1nc(CS)[nH]c2ccccc12
inactive: SK-MEL-2 melanoma 101% | EKVX NSCLC 84% | SN12C renal 95.4% | UO-31 renal 71.8% | TK-10 renal 161% | ACHN renal 93.5% | CAKI-1 renal 77.1% | A498 renal 53.2% | CCRF-CEM leukemia 102% | MOLT-4 leukemia 102% | SR leukemia 101% | RPMI-8226 leukemia 102% | OVCAR-8 ovarian 90.9% | OVCAR-5 ovarian 102% | OVCAR-4 ovarian 94.3% | SK-OV-3 ovarian 100% | IGROV1 ovarian 85.7% | OVCAR-3 ovarian 106% | HS 578T breast 94.1% | NCI/ADR-RES ovarian 101%

CCN(CC)/C([O-])=c1\cccc\c1=C1\N=C(c2ccccc2)N=C1[n+]1ccc(-c2ccccc2)cc1
inactive: SK-MEL-2 melanoma 78.1% | EKVX NSCLC 93.4% | SN12C renal 89.5% | UO-31 renal 37.1% | TK-10 renal 102% | ACHN renal 95.8% | CAKI-1 renal 99.9% | A498 renal 96% | CCRF-CEM leukemia 84.6% | MOLT-4 leukemia 88% | SR leukemia 102% | RPMI-8226 leukemia 98.4% | OVCAR-8 ovarian 97.6% | OVCAR-5 ovarian 87.8% | OVCAR-4 ovarian 99.5% | SK-OV-3 ovarian 105% | IGROV1 ovarian 54.7% | OVCAR-3 ovarian 94% | HS 578T breast 109% | NCI/ADR-RES ovarian 98.2%

CC12CCC(C(=O)CC1=O)C2(C)C (stereo not given)
inactive: SK-MEL-2 melanoma 110% | EKVX NSCLC 97.5% | SN12C renal 102% | UO-31 renal 88.3% and 87.1% | TK-10 renal 100% and 105% | ACHN renal 107% and 106% | CAKI-1 renal 101% and 97% | A498 renal 93.2% and 108% | CCRF-CEM leukemia 103% and 96.8% | MOLT-4 leukemia 82.6% and 96.5% | SR leukemia 122% and 93% | RPMI-8226 leukemia 101% and 94.2% | OVCAR-8 ovarian 103% and 99.5% | OVCAR-5 ovarian 101% and 106% | OVCAR-4 ovarian 101% | SK-OV-3 ovarian 104% and 105% | IGROV1 ovarian 110% and 104% | OVCAR-3 ovarian 105% and 106% | HS 578T breast 108% and 120% | NCI/ADR-RES ovarian 111% and 103%

CN1C(=O)/C(=C/c2ccc(C(=O)Nc3ncc(Cc4ccccc4Cl)s3)cc2)SC1=S
inactive: SK-MEL-2 melanoma 101% | EKVX NSCLC 75.6% | SN12C renal 68.6% | UO-31 renal 63.5% | TK-10 renal 83.6% | ACHN renal 52.1% | CAKI-1 renal 34.1% | A498 renal 60.7% | CCRF-CEM leukemia 73.7% | MOLT-4 leukemia 82.1% | SR leukemia 35.7% | RPMI-8226 leukemia 73.3% | OVCAR-8 ovarian 79.3% | OVCAR-5 ovarian 70.5% | OVCAR-4 ovarian 69.6% | SK-OV-3 ovarian 80.5% | IGROV1 ovarian 78.8% | OVCAR-3 ovarian 93.3% | HS 578T breast 65.8% | NCI/ADR-RES ovarian 71.6%

FC(F)(F)Sc1ccc(/C=C/c2cc(/C=C/c3ccc(SC(F)(F)F)cc3)n(-c3ccccc3)n2)cc1
inactive: SK-MEL-2 melanoma 101% | EKVX NSCLC 93.9% | SN12C renal 100% | UO-31 renal 76.7% | TK-10 renal 100% | ACHN renal 93.9% | CAKI-1 renal 78.5% | A498 renal 86.8% | CCRF-CEM leukemia 94.7% | MOLT-4 leukemia 95.6% | SR leukemia 91.4% | RPMI-8226 leukemia 93.9% | OVCAR-8 ovarian 95.1% | OVCAR-5 ovarian 110% | OVCAR-4 ovarian 92.3% | SK-OV-3 ovarian 88.1% | IGROV1 ovarian 99.9% | OVCAR-3 ovarian 95.5% | HS 578T breast 98.8% | NCI/ADR-RES ovarian 98.5%

Cc1ccc(Nc2nc(-c3cc(O)c(C)c(C)c3O)cs2)cc1
inactive: SK-MEL-2 melanoma 105% | EKVX NSCLC 97.4% | SN12C renal 97% | UO-31 renal 89.7% | TK-10 renal 120% | ACHN renal 99.1% | CAKI-1 renal 92.7% | A498 renal 123% | CCRF-CEM leukemia 14.8% | MOLT-4 leukemia 26.5% | SR leukemia 70.3% | RPMI-8226 leukemia 77.5% | OVCAR-8 ovarian 84.1% | OVCAR-5 ovarian 109% | OVCAR-4 ovarian 105% | SK-OV-3 ovarian 105% | IGROV1 ovarian 92.9% | OVCAR-3 ovarian 104% | HS 578T breast 97.9% | NCI/ADR-RES ovarian 73%

O=C(CCN1CCOCC1)Nc1cccc(-n2cc(-c3ccncc3)c(-c3ccc(Cl)c(O)c3)n2)c1
active: HS 578T breast 7.21%
inactive: SK-MEL-2 melanoma 14.8% | EKVX NSCLC 55.7% | SN12C renal 42.8% | UO-31 renal 41.9% | TK-10 renal 54.5% | ACHN renal 34.2% | CAKI-1 renal 38.6% | A498 renal 10.9% | CCRF-CEM leukemia 17.7% | MOLT-4 leukemia 28.6% | SR leukemia 16.8% | RPMI-8226 leukemia 17.1% | OVCAR-8 ovarian 39.5% | OVCAR-5 ovarian 62.2% | OVCAR-4 ovarian 66.5% | SK-OV-3 ovarian 25.1% | IGROV1 ovarian 51.8% | OVCAR-3 ovarian 14.3% | NCI/ADR-RES ovarian 21.5%

NC1=CC(=O)c2cccnc2C1=O
active: SK-MEL-2 melanoma -46.6% | EKVX NSCLC -20.8% | SN12C renal -85.2% | UO-31 renal -98.2% | ACHN renal 5.89% | CAKI-1 renal -69.4% | CCRF-CEM leukemia -24.3% | MOLT-4 leukemia -46.4% | SR leukemia -27% | RPMI-8226 leukemia -25.7% | OVCAR-8 ovarian -5.58% | OVCAR-5 ovarian -70.8% | OVCAR-4 ovarian -84.5% | IGROV1 ovarian -53.7% | OVCAR-3 ovarian -1.02% | HS 578T breast -10.3% | NCI/ADR-RES ovarian 1.37%
inactive: TK-10 renal 94.3% | A498 renal 81.9% | SK-OV-3 ovarian 58%

CCCCC1COc2cccc3c2N1C=C/C3=C\C(=O)N(C)c1cccc(Cl)c1 (stereo not given)
inactive: SK-MEL-2 melanoma 121% | EKVX NSCLC 95.8% | SN12C renal 94.2% | UO-31 renal 78% | TK-10 renal 112% | ACHN renal 98.5% | CAKI-1 renal 78.9% | A498 renal 94.6% | CCRF-CEM leukemia 97.2% | MOLT-4 leukemia 86.6% | SR leukemia 94.9% | RPMI-8226 leukemia 92.3% | OVCAR-8 ovarian 97.1% | OVCAR-5 ovarian 102% | OVCAR-4 ovarian 72.8% | SK-OV-3 ovarian 95.3% | IGROV1 ovarian 103% | OVCAR-3 ovarian 96.4% | HS 578T breast 99.8% | NCI/ADR-RES ovarian 97.7%
